The nature of assay [1]: Nuclear factor erythroid 2-related factor 2/antioxidant responsive element (Nrf2/ARE) small molecule agonists: qHTS cell viability counter screen in human keratinocytes (AID 1919968; active = well fitted curve in the direction sought with a large enough effect in the repeat runs; an effect the other way counts as inactive or inconclusive; note: nearly all actives have a fitted effect of over 55% in size). The method in brief:
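Viability counter-screen: KeratinoSens reporter cells, DMSO-delivered compounds, 23 h at 37 C, CellTiter-Fluor fluorescence.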
A general note: qHTS replaces the single test concentration by a dilution series.

Assay [2] can be described thus: Nuclear factor erythroid 2-related factor 2/antioxidant responsive element (Nrf2/ARE) small molecule agonists: luciferase reporter gene qHTS assay in human keratinocytes (AID 1919969). Note: nearly all actives have a fitted effect of over 35% in size. Note: potency is the fitted concentration of half-maximal effect.
In assay [3] the target is Gonadotropin-releasing hormone receptor (Homo sapiens) (UniProt P30968). Description: Human gonadotropin-releasing hormone receptor (GnRHR) small molecule agonists, calcium flux assay in GnRHR-HEK293 cells (AID 1920063). Note: nearly all actives have a fitted effect of over 35% in size. The method in brief:
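Tox21-format agonist screen using human GnRHR-expressing HEK293 cells and a fluorescent calcium dye; kinetic 3-min fluorescence reading after compound addition, 15-point concentration series run in triplicate.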

The target in assay [4] is KiSS-1 receptor (Homo sapiens) (UniProt Q969F8). Put plainly: Human kisspeptin (KISS1R) small molecule agonists, calcium flux assay in KISS1R-HEK293 cells (AID 1920064; active = well fitted curve in the direction sought with a large enough effect in the repeat runs; an effect the other way counts as inactive or inconclusive). The gist of the method: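 Intracellular calcium mobilization in KISS1R-HEK293 cells was recorded by fluorescence (Ex/Em 480/540) for 3 min following compound addition to cells pre-loaded 1 h with calcium dye.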
Sequence of KiSS-1 receptor (Homo sapiens) (Q969F8 whole entry, looked up): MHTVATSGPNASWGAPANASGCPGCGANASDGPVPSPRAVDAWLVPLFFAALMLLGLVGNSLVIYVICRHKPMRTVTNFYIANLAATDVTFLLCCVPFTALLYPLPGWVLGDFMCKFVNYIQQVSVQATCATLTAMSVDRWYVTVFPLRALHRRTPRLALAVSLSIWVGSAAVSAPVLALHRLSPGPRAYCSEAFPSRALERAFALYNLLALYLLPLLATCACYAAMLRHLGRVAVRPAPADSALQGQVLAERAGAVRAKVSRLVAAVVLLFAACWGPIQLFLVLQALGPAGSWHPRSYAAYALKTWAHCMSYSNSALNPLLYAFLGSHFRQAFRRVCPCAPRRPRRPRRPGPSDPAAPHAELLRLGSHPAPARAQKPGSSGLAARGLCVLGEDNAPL

Assay [5] is described as follows: G protein-coupled receptor (GPCR) small molecule agonists, calcium flux assay: HEK293 wild type cell line counter screen (AID 1920065). The method in brief: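 In this agonist-mode screen, ATP is the positive control and DMSO the vehicle. Cells grow 18 h before a 1 h dye incubation at 37 C; signal is taken at Ex/Em 480/540 over 3 min.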
(In general: Calcium flux is commonly read through the fluorescence of an indicator in the cells.)

Assay [6] in a line: p53 small molecule agonists, cell-based qHTS assay with human liver microsomes (AID 1963577).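 Note: p53 response element beta-lactamase reporter cells with liver microsomes plus NADPH.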 The gist of the method:
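Metabolically competent format: test substances, human liver microsomes and NADPH (both 0.5 mg/mL final) incubated with p53RE-bla cells 16 h at 37 C. Beta-lactamase reporter signal then quantified by fluorescence.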

Assay [7] is described as follows: p53 small molecule agonists, cell-based qHTS assay with rat liver microsomes (AID 1963578). The method in brief:
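Each plate received p53RE-bla cells, then compound, then rat liver microsomes and NADPH (both 0.5 mg/mL final). Plates were held 16 h at 37 C, and beta-lactamase activity was detected with LiveBLAzer over 2 h.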

The nature of assay [8]: p53 small molecule agonists, cell-based qHTS assay with human liver microsomes: qHTS cell viability counter screen (AID 1963579). Note: nearly all actives have a fitted effect of over 45% in size. The gist of the method: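 Tox21 library compounds, delivered from DMSO stocks, were tested on p53RE-bla cells together with 0.5 mg/mL human liver microsomes and 0.5 mg/mL NADPH (final) over 16 h at 37 C; CellTiter-Glo luminescence served as the cytotoxicity measure.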

Assay [9] is described as follows: p53 small molecule agonists, cell-based qHTS assay (AID 1963582; active = well fitted activation curve with a large enough effect in the signal ratio in the repeat runs, not every such curve was filed as active; the % refers to the signal ratio). The gist of the method: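 Agonist activity was scored from beta-lactamase FRET fluorescence in p53RE-bla cells treated 16 h at 37 C with compounds in DMSO, substrate incubation being 2 h at room temperature.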
For assay [10], the target named is 5-hydroxytryptamine receptor 2A (Homo sapiens) (UniProt P28223). Description: 5-hydroxytryptamine receptor 2A (HTR2A) small molecule antagonists, cell-based qHTS assay (AID 1963586). Note: nearly all actives have a fitted effect of over 45% in size. The method in brief:
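Antagonist-mode intracellular calcium assay: DOI (4 nM) added after 5 min compound pre-incubation at room temperature to dye-loaded HTR2A-CHO cells. Fluorescence followed for 3 min, sampled every second.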

The target is the same in assay [11]. Description: 5-hydroxytryptamine receptor 2A (HTR2A) small molecule agonists, cell-based qHTS assay (AID 1963587). Note: nearly all actives have a fitted effect of over 30% in size. The gist of the method: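 HTR2A-CHO cells, plated 18 h at 37 C/5% CO2, dye-loaded 1 h at 37 C; compounds in DMSO added by pin tool (agonist mode). Intracellular calcium flux read as kinetic fluorescence on FDSS over 2 min at 1 s intervals.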
Assay [12] concerns the target Muscarinic acetylcholine receptor M1 (Homo sapiens) (UniProt P11229). Put plainly: Cholinergic receptor muscarinic 1 (CHRM1) small molecule antagonists, cell-based qHTS assay (AID 1963588). Note: nearly all actives have a fitted effect of over 40% in size. The method in brief: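 CHRM1-CHO calcium-flux assay, antagonist mode. Cells were seeded 18 h, dye-loaded 1 h at 37 C and given compound for 5 min at RT, then acetylcholine was added at 50nM. FDSS fluorescence was read 3 min; 15 concentrations, three runs.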

Assay [13] has the same target. Put plainly: Cholinergic receptor muscarinic 1 (CHRM1) small molecule agonists, cell-based qHTS assay (AID 1963589). Note: nearly all actives have a fitted effect of over 35% in size. The gist of the method:
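Stable CHRM1-CHO cells (human receptor) were incubated 18 h, dye-loaded for 1 h at 37 C and exposed to test compounds for agonist activity, with calcium-dependent fluorescence followed kinetically.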

Assay [14] is described as follows: cAMP Responsive Elements (CRE) small molecule agonists, cell-based qHTS assay (AID 1963590). The method in brief: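 FRET-based beta-lactamase readout (LiveBLAzer B/G, 2 h RT) quantified CRE activation in HEK 293T CRE-bla cells after 3 h treatment with DMSO-dissolved compounds.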
The nature of assay [15]: cAMP Responsive Elements (CRE) small molecule antagonists, cell-based qHTS assay (AID 1963591; active = well fitted inhibition curve with a large enough effect in the signal ratio in the repeat runs, not every such curve was filed as active; the % refers to the signal ratio). The method in brief:
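qHTS in CRE-bla HEK 293T cells: compound in DMSO, then 0.25 uM NKH477 (final), 3 h at 37 °C/5% CO2; beta-lactamase FRET read-out after 2 h substrate incubation.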

Assay [16] deals with Beta-2 adrenergic receptor (Homo sapiens) (UniProt P07550). Put plainly: Adrenergic beta2 receptor (ADRB2) small molecule agonists, cell-based qHTS assay (AID 1963593).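 Note: CHO cells stably overexpressing human ADRB2.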 The method in brief: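 CHO cells stably over-expressing ADRB2 were plated overnight at 37C, then dosed with compounds plus a stimulation mix containing 100uM IBMX and 25uM Ro-20-1724 for 0.5hr at room temperature. cAMP was measured by HTRF competition, 1hr.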
Sequence of Beta-2 adrenergic receptor (Homo sapiens) (P07550 whole entry, looked up): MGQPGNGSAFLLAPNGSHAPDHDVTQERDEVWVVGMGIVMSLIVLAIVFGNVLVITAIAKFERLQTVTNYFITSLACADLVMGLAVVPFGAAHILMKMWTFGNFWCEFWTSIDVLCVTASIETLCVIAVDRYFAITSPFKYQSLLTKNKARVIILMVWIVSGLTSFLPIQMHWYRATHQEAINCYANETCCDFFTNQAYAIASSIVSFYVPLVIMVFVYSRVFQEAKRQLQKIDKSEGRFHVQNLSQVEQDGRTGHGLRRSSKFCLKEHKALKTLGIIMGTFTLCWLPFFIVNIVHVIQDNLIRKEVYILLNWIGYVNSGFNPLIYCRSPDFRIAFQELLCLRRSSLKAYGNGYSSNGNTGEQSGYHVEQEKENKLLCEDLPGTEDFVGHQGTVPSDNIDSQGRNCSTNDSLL

The target in assay [17] is D(2) dopamine receptor (Homo sapiens) (UniProt P14416). Put plainly: Dopamine D2 receptor (DRD2) small molecule antagonists, cell-based qHTS assay (AID 1963595; active = well fitted inhibition curve with a large enough effect in the signal ratio in the repeat runs, with a control signal flat; the % refers to the signal ratio). The gist of the method:
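HEK293 cells stably expressing DRD2 were preincubated with 0.1 mM Ro20-1724, then with compound for 10 min at room temperature. Cells were stimulated with 200 nM NKH477 plus 12 nM quinpirole for 30 min, and cAMP was read by HTRF.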

The target in assay [18] is Beta-2 adrenergic receptor (Homo sapiens) (UniProt P07550). Description: Adrenergic beta2 receptor (ADRB2) small molecule antagonists, cell-based qHTS assay (AID 1963592). Note: series mostly up to about 92 µM; nearly all actives have a fitted effect of over 50% in size. The method in brief: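 Cells (CHO, stable ADRB2 overexpression) incubated 18-20hr at 37C; compounds added from DMSO; agonist mix (1nM isoproterenol, 100uM IBMX, 25uM Ro-20-1724) added; 0.5hr RT; d2-cAMP and anti-cAMP-cryptate added; 1hr RT; 665/615 nm read.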

Assay [19] deals with D(2) dopamine receptor (Homo sapiens) (UniProt P14416). Description: Dopamine D2 receptor (DRD2) small molecule agonists, cell-based qHTS assay (AID 1963594). Note: nearly all actives have a fitted effect of over 35% in size. The method in brief:
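HEK293 cells stably expressing DRD2 were cultured 24 h at 37 C, then given Ro20-1724 (0.1 mM final) and compounds for 10 min at room temperature. NKH477 (200nM) was then added for 30 min. cAMP was read by HTRF.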

Here are results for 13 compounds from PubChem BioAssay (Tox21).

Inconclusive results are not listed. Active and inactive are the calls of the source. Unless noted, calls come from the whole dose curve.

Sequence of 5-hydroxytryptamine receptor 2A (Homo sapiens) (P28223 whole entry, looked up): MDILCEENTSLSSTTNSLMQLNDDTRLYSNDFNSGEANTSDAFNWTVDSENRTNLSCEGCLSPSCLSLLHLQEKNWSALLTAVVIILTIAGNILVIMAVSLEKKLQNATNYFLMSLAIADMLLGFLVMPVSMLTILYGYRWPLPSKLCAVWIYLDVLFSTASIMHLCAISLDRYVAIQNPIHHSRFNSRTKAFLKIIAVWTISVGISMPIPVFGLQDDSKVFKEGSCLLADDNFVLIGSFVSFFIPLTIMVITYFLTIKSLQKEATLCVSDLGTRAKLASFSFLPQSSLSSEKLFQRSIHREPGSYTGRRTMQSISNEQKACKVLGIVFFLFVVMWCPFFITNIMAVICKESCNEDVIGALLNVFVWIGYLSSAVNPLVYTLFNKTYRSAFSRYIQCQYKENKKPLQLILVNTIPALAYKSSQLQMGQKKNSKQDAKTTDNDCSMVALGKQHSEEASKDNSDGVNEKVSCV
Sequence of Gonadotropin-releasing hormone receptor (Homo sapiens) (P30968 whole entry, looked up): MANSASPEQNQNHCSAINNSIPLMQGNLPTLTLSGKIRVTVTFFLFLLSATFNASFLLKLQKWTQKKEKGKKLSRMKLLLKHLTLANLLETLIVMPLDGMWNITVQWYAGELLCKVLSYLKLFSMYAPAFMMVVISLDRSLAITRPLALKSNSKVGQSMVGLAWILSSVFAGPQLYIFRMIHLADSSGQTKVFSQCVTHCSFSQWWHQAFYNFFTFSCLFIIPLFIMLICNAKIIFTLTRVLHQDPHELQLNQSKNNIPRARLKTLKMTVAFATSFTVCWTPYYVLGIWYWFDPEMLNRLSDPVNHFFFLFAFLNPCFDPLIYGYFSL
Sequence of D(2) dopamine receptor (Homo sapiens) (P14416 whole entry, looked up): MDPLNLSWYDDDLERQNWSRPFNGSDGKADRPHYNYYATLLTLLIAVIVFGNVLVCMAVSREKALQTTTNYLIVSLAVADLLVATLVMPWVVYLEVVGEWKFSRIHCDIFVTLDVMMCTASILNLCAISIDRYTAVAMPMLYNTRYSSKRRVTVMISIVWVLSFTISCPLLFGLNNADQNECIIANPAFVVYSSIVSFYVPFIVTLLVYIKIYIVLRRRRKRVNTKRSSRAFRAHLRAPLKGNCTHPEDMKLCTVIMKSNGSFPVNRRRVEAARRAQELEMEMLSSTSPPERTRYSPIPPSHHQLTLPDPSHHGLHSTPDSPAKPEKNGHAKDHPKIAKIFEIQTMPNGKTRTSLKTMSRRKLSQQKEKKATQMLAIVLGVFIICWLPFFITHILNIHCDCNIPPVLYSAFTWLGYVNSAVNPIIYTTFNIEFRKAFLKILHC
Sequence of Muscarinic acetylcholine receptor M1 (Homo sapiens) (P11229 whole entry, looked up): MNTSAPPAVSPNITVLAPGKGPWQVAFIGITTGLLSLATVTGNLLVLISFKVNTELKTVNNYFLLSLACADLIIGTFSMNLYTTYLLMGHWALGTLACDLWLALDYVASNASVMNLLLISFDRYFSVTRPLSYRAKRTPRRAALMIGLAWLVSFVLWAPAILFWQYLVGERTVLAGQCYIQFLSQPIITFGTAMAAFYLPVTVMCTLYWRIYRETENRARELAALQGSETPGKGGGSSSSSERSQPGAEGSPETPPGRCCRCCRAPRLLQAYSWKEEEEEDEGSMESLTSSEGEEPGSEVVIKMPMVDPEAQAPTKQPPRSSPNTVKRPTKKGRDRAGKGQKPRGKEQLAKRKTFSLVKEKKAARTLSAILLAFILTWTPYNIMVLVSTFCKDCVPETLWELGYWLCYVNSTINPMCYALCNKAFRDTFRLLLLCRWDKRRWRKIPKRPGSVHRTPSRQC

`O=S(=O)(O)CO`: the Potency result in assay [1], in assay [2], in [3], in assay [4], in assay [5] and in [6] was “inactive” in each case. Further, the Potency entry in [7], in [8], in assay [9], in assay [10], in [11] and in assay [12] was “inactive” throughout. The Potency entry in assay [13], in assay [14], in assay [15], in assay [16] and in assay [17] was “inactive” throughout.

Regarding `CCC(C)CO` (stereo not drawn), the Potency result in [1], in assay [2], in assay [3], in assay [4], in assay [5] and in assay [6] was “inactive” throughout. Besides, the Potency entry in [7], in [8], in assay [9], in assay [10], in assay [11] and in assay [12] was “inactive” each time. Further, the Potency entry in assay [13], in assay [14], in assay [15], in assay [18], in [16] and in assay [19] was “inactive” in each case. The Potency entry in assay [17] was “inactive”.

As for `NCCOCCN`, the Potency result in [1], in assay [2], in assay [3], in assay [4], in [5] and in [6] was “inactive” throughout. Besides, the Potency result in assay [7], in assay [8], in [9], in assay [10], in [11] and in [12] was “inactive” each time. Moreover, the Potency result in [13], in assay [14], in [15], in [18], in assay [19] and in assay [17] was “inactive” throughout.

Take `NC(=O)c1ccc([N+](=O)[O-])cc1`: the Potency result in assay [1], in [2], in assay [3], in [4], in [5] and in assay [6] was “inactive” each time. The Potency result in [7], in assay [8], in [10], in assay [11], in [12] and in assay [13] was “inactive” each time. Also, the Potency result in assay [14], in assay [15], in assay [18], in [19] and in assay [17] was “inactive” each time.

In the case of `O=C(O)CCCCCC(=O)O`, the Potency entry in [1], in assay [2], in [3], in [4], in assay [5] and in assay [6] was “inactive” throughout. The Potency entry in assay [7], in assay [8], in [9], in assay [10], in assay [11] and in assay [12] was “inactive” throughout. For the same compound, the Potency entry in [13], in assay [14], in assay [15], in assay [18], in [19] and in assay [17] was “inactive” each time.

For `CC(C)(O)C#CC(C)(C)O`, the Potency entry in [1], in [2], in [3], in assay [4], in assay [5] and in assay [6] was “inactive” throughout. In addition, the Potency entry in assay [7], in assay [8], in assay [9], in assay [10], in assay [11] and in assay [12] was “inactive” throughout. The Potency result in assay [13], in assay [14], in assay [15], in [18], in assay [19] and in assay [17] was “inactive” in each case.

As to `OC1OC[C@@H](O)[C@H](O)[C@H]1O` (stereo partly drawn), the Potency entry in assay [1], in [2], in assay [3], in [4], in [5] and in assay [6] was “inactive” throughout. The Potency result in [7], in assay [8], in [9], in assay [10], in assay [11] and in assay [13] was “inactive” throughout. The Potency result in assay [14], in assay [15], in assay [18], in [16], in assay [19] and in assay [17] was “inactive” each time.

On to `ClCCCl`, for which the Potency entry in assay [1], in assay [2], in [3], in [4], in [5] and in assay [6] was “inactive” in each case. Also, the Potency entry in [7], in [8], in assay [9], in assay [10], in [11] and in assay [12] was “inactive” throughout. The Potency entry in assay [13], in assay [14], in assay [15], in [18], in [19] and in [17] was “inactive” in each case.

Turning to `CC(O)C(C)O` (stereo not drawn), the Potency entry in assay [1], in assay [2], in assay [3], in assay [4], in assay [5] and in [6] was “inactive” in each case. The Potency entry in assay [7], in assay [8], in [9], in [10], in [11] and in assay [12] was “inactive” throughout. Besides, the Potency entry in assay [13], in assay [14], in assay [18], in [16], in assay [19] and in assay [17] was “inactive” throughout.

On to `CC1CC(OC(=O)c2ccccc2O)CC(C)(C)C1` (stereo not drawn), for which the Potency result in [1], in assay [3], in assay [4], in [5], in assay [6] and in [7] was “inactive” in each case. Also, the Potency result in assay [8], in assay [10], in assay [11], in assay [12], in assay [13] and in assay [14] was “inactive” throughout. Moreover, the Potency result in assay [15], in [16], in [19] and in assay [17] was “inactive” throughout. Also, the Potency in assay [2] is 61.1 µM (active).

On to `CCCOCCOCCO`, for which the Potency entry in assay [1], in assay [2], in assay [3], in assay [4], in [5] and in [6] was “inactive” in each case. The Potency entry in [7], in assay [8], in assay [9], in [10], in assay [11] and in assay [12] was “inactive” throughout. Besides, the Potency entry in assay [14], in [18], in [19] and in assay [17] was “inactive” in each case.

Regarding `O=C[C@H](O)[C@H](O)[C@H](O)CO`, the Potency result in [1], in [2], in [3], in [4], in [5] and in assay [6] was “inactive” each time. Also, the Potency entry in assay [7], in assay [8], in [9], in assay [10], in assay [11] and in [12] was “inactive” each time. For the same compound, the Potency entry in assay [13], in assay [14], in [16], in assay [19] and in assay [17] was “inactive” in each case.

With `O=C(O)c1cc(O)c(O)c(O)c1`, the Potency entry in assay [1], in assay [2], in assay [3], in assay [4], in assay [5] and in assay [6] was “inactive” in each case. Besides, the Potency entry in assay [7], in assay [8], in assay [9], in assay [10], in assay [11] and in assay [13] was “inactive” each time. Besides, the Potency result in [14], in assay [15], in assay [18], in [16] and in assay [17] was “inactive” in each case.
